Compound activity deposited in PubChem BioAssay by ICCB-Longwood Screening Facility, Harvard Medical School.
Mtb hypoxia rep = PubChem AID 1159583. M. tuberculosis hypoxia-regulated fluorescent reporter, fluorescence. 300,000 compounds, 0.1% hits. fluorescence inhibition, % (test concentration not listed); in the data active = fluorescence inhibition mostly above about 23%, no sharp cut-off; inactive = mostly below about 17%
RN4220 kill = growth inhibition of S. aureus RN4220, primary screen, OD600. 16 h. inhibition, % (concentration not given with the values). 330,000 compounds, 0.33% hits; in the data active = inhibition above about 85%;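 also: plate controls were untreated cells for no effect and reference antibiotic for full effect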
Sa ugtP lethal = growth inhibition of ugtP-null S. aureus, primary screen, RN4220 ugtP deletion, OD600; 16 h; growth inhibition, % (concentration not given with the values); 330,000 compounds, 0.54% hits; in the data active = growth inhibition above about 68%;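 also: plate controls were untreated wells for no effect and antibiotic for full effect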
The depositor's hits bear a star. In the library only some 0.68% were active in any assay of this set; here they are far more common.

`C=C1CC(O)C2C(C)C(=O)OC2C2C1CC(O)C2C` (stereo not given) gave Mtb hypoxia rep 8.0, RN4220 kill 4.2 and Sa ugtP lethal -10.3.
CC(C)CC(=O)NC(=S)Nc1ccc(S(=O)(=O)NC(C)(C)C)cc1 was read as Mtb hypoxia rep -2.7, RN4220 kill 3.3 and Sa ugtP lethal 86.7*.
`Cc1ccc(S(=O)(=O)N=C(CN2CCOCC2)N2CCOCC2)cc1` gave Mtb hypoxia rep -7.4, RN4220 kill 1.2 and Sa ugtP lethal -4.9.
CCc1nc(NCCC(C)C)c(C#N)c2c1CCCC2 was read as Mtb hypoxia rep 1.9, RN4220 kill 0.5 and Sa ugtP lethal 87.8*.
`Cc1ccc(Oc2ccc(Cl)cc2N)cc1` gave Mtb hypoxia rep 3.7, RN4220 kill -1.7 and Sa ugtP lethal 8.7.
For Cc1cc(C)c(O)c(CN(C)Cc2cc(Cl)cc(Cl)c2O)c1 the results were Mtb hypoxia rep 2.4, RN4220 kill 100.2* and Sa ugtP lethal 85.7*.
For CCOc1ccc(Nc2nc(N3CCCCC3)nc(N3CCCCC3)n2)cc1 the results were Mtb hypoxia rep 6.7, RN4220 kill -2.0 and Sa ugtP lethal 92.3*.
For COC(=O)C1=C(c2cccc(C#N)c2)CC2CCC1N2C(=O)NCCc1ccccc1 (stereo not given) the results were Mtb hypoxia rep 7.9, RN4220 kill 5.0 and Sa ugtP lethal 5.6.
Screening CCc1nnc(NS(=O)(=O)c2ccc(NC(=S)NC(=O)c3cccnc3)cc2)s1 returned Mtb hypoxia rep 14.6, RN4220 kill 11.0 and Sa ugtP lethal 17.6.
COc1ccc(Cn2c(SCc3cc(C)ccc3C)nc3cc(OC)c(OC)cc3c2=N)cc1 was read as RN4220 kill 16.2 and Sa ugtP lethal -16.1.
Screening C#CCOCCOCCOCCNc1nc(N2CCOCC2)nc(N2CCN(C(=O)C(C(C)CC)n3cc(C(N)Cc4ccc(O)cc4)nn3)CC2)n1 (stereo not given) returned Mtb hypoxia rep 2.5, RN4220 kill 1.7 and Sa ugtP lethal -0.8.
CCn1cc(C(=O)NC(C)C)c(=O)c2cc(F)c(N3CCN(C(=O)c4ccco4)CC3)cc21 was read as Mtb hypoxia rep -4.4, RN4220 kill 6.7 and Sa ugtP lethal 22.8.
For Cc1cc(O)c(C=Nc2ccccn2)c(=O)o1 the results were Mtb hypoxia rep 0.9, RN4220 kill -15.3 and Sa ugtP lethal -1.3.
Screening O=C(COC(=O)c1ccc2c(c1)OCCO2)Nc1cccc(S(=O)(=O)N2CCOCC2)c1 returned Mtb hypoxia rep 18.1, RN4220 kill 7.9 and Sa ugtP lethal 14.2.
CC(=O)OCC1=C(C(=O)O)N2C(=O)C(NC(=O)c3ccc(COc4c(C)cccc4Cl)o3)C2SC1 (stereo not given) was read as Mtb hypoxia rep 8.9, RN4220 kill 95.5* and Sa ugtP lethal 100.0*.
`O=C(C=C(O)c1ccc(Cl)cc1)C(=O)NNC(=O)C(O)(c1ccccc1)c1ccccc1` gave Mtb hypoxia rep 7.6, RN4220 kill 0.2 and Sa ugtP lethal 95.2*.
`O=C(ON=C(c1ccccc1)c1ccncc1)c1ccccc1F` gave Mtb hypoxia rep -9.4, RN4220 kill -4.5 and Sa ugtP lethal -3.7.
`Cc1ccc(S(=O)(=O)N2CCOCC2)cc1NC(=O)CSc1ccc(Cl)cc1` gave Mtb hypoxia rep 3.2, RN4220 kill 3.4 and Sa ugtP lethal 4.0.
`CC(C)C(=O)Nc1ncc(Cc2ccccc2Cl)s1` gave Mtb hypoxia rep 4.2, RN4220 kill 2.6 and Sa ugtP lethal -0.9.
Screening CSc1ccc(C=C(NC(=O)c2ccc(C)cc2)C(=O)Nc2cccc(C)c2)cc1 returned Mtb hypoxia rep 4.7, RN4220 kill 7.9 and Sa ugtP lethal -11.9.
For COc1ccc(OC)c(/C=C2\SC(=S)N(NS(=O)(=O)c3ccccc3)C2=O)c1 the results were Mtb hypoxia rep -9.9, RN4220 kill 32.6 and Sa ugtP lethal 4.7.
Cc1ccccc1NC(=O)COC(=O)c1cc(S(=O)(=O)N2CCOCC2)ccc1C was read as Mtb hypoxia rep 32.5*, RN4220 kill 3.3 and Sa ugtP lethal -0.9.
Screening CN(Cc1c(F)cccc1Cl)C(=O)c1cc2ccccc2o1 returned Mtb hypoxia rep -2.5, RN4220 kill 15.2 and Sa ugtP lethal 1.9.
Screening CCCCOc1ccc(CSCCN=C(N)N)cc1 returned Mtb hypoxia rep 4.5, RN4220 kill 20.9 and Sa ugtP lethal 100.1*.
Screening CCc1nc(NCc2ccccc2)c(C#N)c2c1CCCC2 returned Mtb hypoxia rep 5.6, RN4220 kill -6.9 and Sa ugtP lethal 23.1.
